Screening data from PubChem.
CtBP-E1A blk = inhibitors of CtBP/E1A interaction; hit rate 0.49% among 340,000; AlphaScreen GST-E1A/His-CtBP binding, 1536-well; active compounds read low; activity change, % (test concentration not listed); AID 651724; in the data active = activity change below about -65%; inconclusive = mostly about -30% to -63%
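AlphaScreen with 125 nM GST-E1A and 125 nM His-CtBP (5X stocks) in Tris pH 8.0, 300 mM NaCl, BSA, Tween 20, TCEP. Compounds preincubated 2 h at 37 deg C, then glutathione donor/nickel acceptor beads added for 1 h at 37 deg C in dark.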
Six1-Eya2 inh = Six1/Eya2 interaction inhibition | AlphaScreen GST-Six1/His-Eya2 binding, biochemical; active compounds read low | hit rate 0.56% among 360,000 | activity change, % (no concentration beside the values) | Q15475+O00167; in the data active = activity change below about -65%; inconclusive = mostly about -30% to -63%
Target sequence (O00167 whole entry, looked up): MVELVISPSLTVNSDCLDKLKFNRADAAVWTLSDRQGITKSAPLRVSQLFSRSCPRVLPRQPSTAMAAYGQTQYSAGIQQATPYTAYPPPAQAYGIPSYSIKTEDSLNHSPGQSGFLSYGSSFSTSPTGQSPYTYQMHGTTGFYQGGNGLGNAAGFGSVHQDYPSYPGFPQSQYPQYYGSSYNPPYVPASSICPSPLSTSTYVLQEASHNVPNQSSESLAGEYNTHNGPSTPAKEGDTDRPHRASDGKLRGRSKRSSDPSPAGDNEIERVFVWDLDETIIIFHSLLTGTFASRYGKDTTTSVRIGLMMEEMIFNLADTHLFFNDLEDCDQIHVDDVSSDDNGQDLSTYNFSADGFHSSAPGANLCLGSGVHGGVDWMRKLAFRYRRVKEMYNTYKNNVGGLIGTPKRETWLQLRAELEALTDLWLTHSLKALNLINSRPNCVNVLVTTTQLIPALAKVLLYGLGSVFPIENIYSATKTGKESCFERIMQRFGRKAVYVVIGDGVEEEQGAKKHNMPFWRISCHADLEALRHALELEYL
Target sequence (Q15475 whole entry, looked up): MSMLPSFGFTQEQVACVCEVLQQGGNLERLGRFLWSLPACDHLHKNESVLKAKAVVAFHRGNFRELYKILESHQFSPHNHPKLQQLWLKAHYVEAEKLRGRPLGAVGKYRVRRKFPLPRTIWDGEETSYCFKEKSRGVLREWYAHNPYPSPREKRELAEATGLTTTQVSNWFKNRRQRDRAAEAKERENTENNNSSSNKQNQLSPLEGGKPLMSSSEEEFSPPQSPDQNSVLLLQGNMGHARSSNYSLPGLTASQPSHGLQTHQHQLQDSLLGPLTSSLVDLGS
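AlphaScreen with GST-Six1 and His-Eya2 (5X mix: 250 nM and 500 nM), glutathione donor and nickel acceptor beads; buffer 50 mM Tris pH 8.0, 300 mM NaCl, 1 mM TCEP; 1 h at 37 C in the dark.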
p53 reactivator = restores transcriptional activity of mutant p53; H1299 p53-A138V BP100-luciferase reporter, luminescence, 24 h; AID 504706; hit rate 0.063% among 320,000; Potency, µM (series often up to 92.2 µM), most hits filed as activators; also: nearly all actives have a fitted effect of over 45% in size
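H1299 (p53-null), stable ts p53-A138V + BP100-Luc; 1000 cells/well, Opti-MEM/10% FBS; cpd 4 pt, 1:5; 24 h, 37 deg C, 5% CO2; detection reagent 10 min RT; luminescence.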
RORg inh = blocks mouse ROR gamma transcriptional activity; P51450; Drosophila S2 Gal4-RORgamma UAS-luciferase reporter, 20 h; Potency, µM (doses to about 53.6 µM), most hits filed as inhibitors; hit rate 5.4% among 310,000; also: nearly all actives have a fitted effect of over 60% in size
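Drosophila S2 cells stably expressing Gal4-DBD/mouse RORγ fusion under metallothionein promoter plus UAS-luciferase; compound 1 h, then 700 uM CuSO4 induction for 20 h at ambient temperature; inhibition read as reduced luminescence.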
VP16 counter = counter-screen for ROR gamma inhibitors: Gal4-VP16 reporter | AID 2546 | Drosophila S2 Gal4-VP16 UAS-luciferase, luminescence, 20 h | hit rate 3.5% among 310,000 | Potency, µM (series often up to 53.6 µM), most hits filed as inhibitors;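 also: Gal4-VP16 expression switched on by copper sulfate through the metallothionein promoter; nearly all actives have a fitted effect of over 50% in size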
A number is an active result; [ ] = remark or other dose. Only some compounds are listed: those with a hit (about 5.4% of all), similar ones and a draw of the others. Unless noted, calls follow the shape of the dose curve; as a rule, active = well fitted curve in the direction sought with a large enough effect; inconclusive = small, poorly fitted or top-dose-only effect, or another doubt; inactive = no such curve, though single readings can be large; an effect the other way counts as inactive or inconclusive.

Results for COc1ccc(C(=O)Nc2ccccc2C(=O)N/N=C/c2ccco2)cc1 ?
CtBP-E1A blk: inactive; Six1-Eya2 inh: inactive; p53 reactivator: inconclusive; RORg inh: 2µM; VP16 counter: 10µM

Results for CC(C)C(=O)Nc1ncc(C(F)(F)F)cc1Cl ?
CtBP-E1A blk: inactive; Six1-Eya2 inh: inactive; p53 reactivator: inactive; RORg inh: inactive; VP16 counter: inactive

Results for O=C(NCCc1cccs1)c1ccc(Cl)cc1 ?
CtBP-E1A blk: inactive; Six1-Eya2 inh: inactive; p53 reactivator: inactive; RORg inh: 8.9µM; VP16 counter: inconclusive

What do the screens show for `Cc1ccc2oc(-c3ccccc3)c(C(=O)O)c(=O)c2c1`?
CtBP-E1A blk: inactive; Six1-Eya2 inh: inactive; p53 reactivator: inactive; RORg inh: 7.08µM; VP16 counter: 11.2µM

How did CC(Sc1nnc(NCc2ccccc2)s1)C(=O)Nc1ccc2c(c1)C(=O)c1ccccc1C2=O (configuration not stated) do in these assays?
CtBP-E1A blk: -82; Six1-Eya2 inh: -66; p53 reactivator: inactive; RORg inh: inactive; VP16 counter: inactive

How did COCCNC(=O)c1ccc(Cl)c(Cl)c1 do in these assays?
CtBP-E1A blk: inactive; Six1-Eya2 inh: inactive; p53 reactivator: inactive; RORg inh: inactive; VP16 counter: inactive

What do the screens show for `CC1CCC(NC(=O)CCS(=O)(=O)c2ccc3c(c2)CCN3C(=O)C2CC2)CC1` (configuration not stated)?
CtBP-E1A blk: inactive; Six1-Eya2 inh: inactive; p53 reactivator: inactive; RORg inh: inactive; VP16 counter: inactive

What do the screens show for `O=C(c1ccc(S(=O)(=O)N2CCc3ccccc3C2)cc1)N1CCCCC1`?
Six1-Eya2 inh: inactive; p53 reactivator: inactive; RORg inh: inactive; VP16 counter: inactive

Results for COC(=O)C/C=C\[C@@H](C)[C@@H](CO)NS(=O)(=O)c1ccc(C)cc1 ?
RORg inh: inactive[10 µM]; VP16 counter: inactive[10 µM]

What do the screens show for `O=C(Nc1nc2c(s1)CCCC2)c1ccc2ncsc2c1`?
CtBP-E1A blk: inactive; Six1-Eya2 inh: inactive; p53 reactivator: inconclusive; RORg inh: 1.8µM; VP16 counter: inconclusive

What do the screens show for `Cc1cccc(C(=O)Nc2ccc(NC(=O)CN3CCOCC3)cc2)c1`?
CtBP-E1A blk: inactive; Six1-Eya2 inh: inactive; p53 reactivator: inactive; RORg inh: inactive; VP16 counter: inactive

What do the screens show for `CSc1nc(-c2ccccc2)[nH]c(=S)c1C(C)=O`?
CtBP-E1A blk: inactive; Six1-Eya2 inh: inactive; p53 reactivator: inactive; RORg inh: 6.3µM; VP16 counter: inconclusive

What do the screens show for `O=C(O)CCSc1nnc(-c2ccc3c(c2)OCO3)o1`?
CtBP-E1A blk: inactive; Six1-Eya2 inh: inactive; p53 reactivator: inactive; RORg inh: 2.8µM; VP16 counter: 4µM

How did Cn1ccnc1C1CCCCN1Cc1nc(Cc2ccccc2F)no1 (configuration not stated) do in these assays?
CtBP-E1A blk: inactive; Six1-Eya2 inh: inactive; p53 reactivator: inactive; RORg inh: inconclusive; VP16 counter: inactive

Results for c1ccc2sc(Nc3nc4cc5c(cc4s3)OCO5)nc2c1 ?
CtBP-E1A blk: inactive; Six1-Eya2 inh: inactive; p53 reactivator: inconclusive; RORg inh: inactive; VP16 counter: inactive

What do the screens show for `Cc1ccc(-c2csc(NC(=O)CSC3=NCCS3)n2)cc1`?
CtBP-E1A blk: inactive; Six1-Eya2 inh: inactive; p53 reactivator: inconclusive; RORg inh: inactive; VP16 counter: 13µM

How did COc1ccc(-n2c(C)cc(C(=O)CCl)c2C)cc1 do in these assays?
CtBP-E1A blk: inactive; Six1-Eya2 inh: inactive; p53 reactivator: inactive; RORg inh: 13µM; VP16 counter: inconclusive

What do the screens show for `CCOc1ccc(Nc2cc(C)nc(-n3nc(C)cc3C)n2)cc1`?
CtBP-E1A blk: -78.7; Six1-Eya2 inh: -67.7; p53 reactivator: inactive; RORg inh: 0.159µM; VP16 counter: 0.891µM

How did O=c1[nH]c(Cc2ccccc2)nc2scc(-c3ccccc3)c12 do in these assays?
CtBP-E1A blk: inactive; Six1-Eya2 inh: inactive; p53 reactivator: inactive; RORg inh: inconclusive; VP16 counter: inactive

How did O=C(Nc1ccccc1)Nc1cc(OCC(F)(F)F)cc(OCC(F)(F)F)c1 do in these assays?
CtBP-E1A blk: inactive; Six1-Eya2 inh: inactive; p53 reactivator: inactive; RORg inh: inconclusive; VP16 counter: 15.8µM

Results for Cc1cccc(OCCCC(=O)Nc2nc3ccccc3[nH]2)c1 ?
CtBP-E1A blk: inactive; Six1-Eya2 inh: inactive; p53 reactivator: inactive; RORg inh: 14.1µM; VP16 counter: inactive

How did COc1cccc(/C=N/Nc2cc(-n3nc(C)cc3-c3ccccc3)ncn2)c1O do in these assays?
CtBP-E1A blk: inactive; Six1-Eya2 inh: inconclusive; p53 reactivator: inconclusive; RORg inh: inconclusive; VP16 counter: 1µM

How did Cc1ccc(NC(=O)c2ccccc2)cc1 do in these assays?
CtBP-E1A blk: inactive; Six1-Eya2 inh: inactive; p53 reactivator: inconclusive; RORg inh: inactive; VP16 counter: inconclusive

How did CC1=NN(C(=O)c2ccncc2)C(=O)C1N=Nc1ccc2ccccc2c1 (configuration not stated) do in these assays?
CtBP-E1A blk: inactive; Six1-Eya2 inh: inactive

Results for CCc1nc(NCCCn2ccnc2)c2oc3ccccc3c2n1 ?
CtBP-E1A blk: inactive; Six1-Eya2 inh: inactive; p53 reactivator: inactive; RORg inh: inactive; VP16 counter: inactive

How did COc1ccc(N2CSC3=C(C#N)C(c4cccc(OC)c4OC)CC(=O)N3C2)cc1 (configuration not stated) do in these assays?
CtBP-E1A blk: inactive; Six1-Eya2 inh: inactive; p53 reactivator: inactive; RORg inh: inactive; VP16 counter: inactive

What do the screens show for `O=C(NC1CCCCC1)c1cc(C(=O)c2ccccc2Br)c[nH]1`?
CtBP-E1A blk: inactive; Six1-Eya2 inh: inactive; p53 reactivator: inactive; RORg inh: inactive; VP16 counter: inactive

How did O=C(Nc1nc2c(s1)CCCC2)c1ccc(N2C(=O)CCC2=O)cc1 do in these assays?
CtBP-E1A blk: inactive; Six1-Eya2 inh: inactive; p53 reactivator: inactive; RORg inh: inconclusive; VP16 counter: inactive

What do the screens show for `C[C@@H](NC(=O)c1nc[nH]c1C(=O)OCc1ccccc1)c1ccccc1`?
Six1-Eya2 inh: inactive; p53 reactivator: inactive

What do the screens show for `O=C(O)CCSc1ccccn1`?
CtBP-E1A blk: inactive; Six1-Eya2 inh: inactive; p53 reactivator: inactive; RORg inh: inactive; VP16 counter: inactive

What do the screens show for `CC(C)(C)OC(=O)NC(NC(=O)OCC1c2ccccc2-c2ccccc21)C(=O)O` (configuration not stated)?
RORg inh: inactive; VP16 counter: inactive
